Cycloheximide cs: counter-screen hit for Shiga toxin inhibitors, cycloheximide; 12% of 300,000 active; max response, %; cell reporter, cycloheximide protein synthesis inhibition counterscreen; AID 2314; in the data active means max response mostly above about 13%, no sharp cut-off; inactive means mostly below about 14%; further: read at 38.3 µM for the half of the compounds with a filed dose; 0% is about no effect
Pf growth 96h: P. falciparum growth inhibition at 96 hour, primary screen for plastid delayed-death inhibitors; P. falciparum luciferase reporter growth, 96 h; Potency, µM (titrated, usually from 28.7 µM), without a hit: at the top dose activity change, negative = inhibition, actives largely listed as inhibitors; 6.9% of 320,000 active; further: potency means the concentration at half of the fitted maximal effect; on the % scale 0 is the no-effect control and ±100 the full control effect
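96 h incubation, 37 C, 5% CO2, of luciferase-reporter P. falciparum-infected RBCs (2% hematocrit, 0.05% parasitemia final) with test compounds; endpoint luminescence.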
HCMV inh: blocks human cytomegalovirus replication; HFF cells, HCMV-luciferase reporter, 72 h; active compounds read low; activity change, negative = inhibition, % at 57.5 µM; 4.5% of 410,000 active; in the data active means activity change below about -60%; inconclusive means no clear call, values can overlap the other calls; inactive means above about -39%; further: on the % scale 0 is the no-effect control and ±100 the full control effect
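Compounds were evaluated in HFFs infected with an HCMV luciferase reporter virus (MOI 1 PFU/cell). Luciferase in lysates collected 72 h post infection served as the replication measure.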
Shiga inhibitor: inhibitors of Shiga toxin in Vero cells. Vero cells, Shiga toxin protein synthesis inhibition reporter. inhibition, % at 38.7 µM. AID 2315. 9.2% of 290,000 active; in the data active means inhibition mostly above about 28%, no sharp cut-off; inactive means mostly below about 43%; further: 0% is about no effect
Pf growth 48h: P. falciparum growth inhibition at 48 hours (one generation); P. falciparum luciferase growth in erythrocytes, 48 h; Potency, µM (series often up to 28.7 µM), without a hit: top-dose activity change, negative = inhibition, hits mostly inhibitors; 5.9% of 310,000 active; further: potency means the concentration at half of the fitted maximal effect; on the % scale 0 is the no-effect control and ±100 the full control effect
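In quantitative HTS format, infected erythrocytes bearing luciferase-reporter parasites were treated for a single generation at 37 C. Luminescence after adding detection reagent served as the growth measure.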
* marks the source's active call; other numbers are inactive results; i = inactive; u = inconclusive; x = no result given; + = active, no number. Shown are actives, neighbours in structure and some others; about 20% of the full set was active somewhere. Unless noted, the call rests on the fitted dose curve; in most records, active means well fitted inhibition curve with a large enough effect; inconclusive means small, poorly fitted or top-dose-only effect, or another doubt; inactive means no such curve, though single readings can be large or run the other way.

SMILES	Cycloheximide cs	Pf growth 96h	HCMV inh	Shiga inhibitor	Pf growth 48h
O=c1[nH]c2ccccc2n2c(=S)[nH]nc12	2	3%	-32	1	12%
COc1ccc(-c2nc(-c3ccc(NC(=O)c4ccc(Br)o4)cc3)no2)cc1OC	29*	u	-12	46*	u
O=C(/C=C/c1ccc(Br)cc1)NCc1cccs1	50*	-3%	-61*	112*	75%
CN(Cc1cccs1)C(=O)COc1ccc(-c2nnco2)cc1	11	-21%	-100*	13	-11%
CCCNC(=O)C1CCN(S(=O)(=O)c2ccc3c(c2)CCCN3C(C)=O)CC1	x	x	6	x	x
CC(=O)c1cccc(NC(=O)c2ccc(C)o2)c1	26*	u	11	52	73%
O=C(O)c1cccc(N2C(=O)c3cccc(Oc4ccc(Cl)cc4)c3C2=O)c1	19*	u	-28	1	-4%
Cc1ccc(CNC(=O)CCn2cc(-c3ccc(F)cc3)nc2-c2ccncc2)cc1	x	u	-16	x	8.3µM*
CC(C)Oc1cccc(-c2cc(C(=O)N3CCN(c4ncccn4)CC3)c3ccccc3n2)c1	43*	9.3µM*	75	68*	x
C/C(=C\c1ccccc1)CN1CCC(C(=O)N2CCCCC2)CC1	-4	3%	-21	9	1%
CCOc1ccccc1NC(=O)Nc1nnc(N(C)Cc2ccccc2)s1	x	x	-19	x	x
COc1cc(/C=C2\SC(=S)N(CCC(=O)N3CCCCC3)C2=O)cc(OC)c1OC	-2	24%	u	-4	u
CC(=O)N1CCC(C(=O)N2CCN(S(=O)(=O)c3cccs3)CC2)CC1	-1	23%	33	-6	17%
O=C(CN1C(=O)S/C(=C\c2ccccc2F)C1=O)NC1C=CS(=O)(=O)C1 (stereo not given)	-3	u	-63*	-4	u
COc1ccc2cc(-c3cc(C(=O)OCC(=O)NC4CCS(=O)(=O)C4)c4ccccc4n3)ccc2c1 (stereo not given)	26*	45%	66	30	68%
COc1ccc(NC(=O)Cn2cc(S(=O)(=O)Cc3ccc(F)cc3)c3ccccc32)cc1OC	x	x	0	x	x
Cc1ccc(CNC(=O)c2ccc(-c3nc(CS(=O)(=O)c4ccc(C)cc4)c(C)o3)cc2)cc1	x	x	-13	x	x
CCCc1nc2ccccc2c(C(=O)OCC(=O)Nc2cccc(S(=O)(=O)N3CCOCC3)c2)c1CC	-2	7.4µM*	0	-3	u
Cc1csc2nc(NC(=O)c3ccccc3)sc(=O)c12	12*	43%	33	26	62%
COc1cccc(Cn2c(CNS(=O)(=O)c3ccc4c(c3)CCCC4)nc3cccnc32)c1	x	x	-35	x	x
CCOc1ccc2nc(N3CCC(C(=O)Nc4nnc(CC)s4)CC3)sc2c1	81*	-18%	26	167*	5%
COc1cccc(/C=N/Nc2ccccc2C(=O)O)c1O	47*	25%	-80*	64*	195%
COc1ccccc1NS(=O)(=O)c1ccc(-c2cnc(C3CC3)o2)cc1	-2	16%	-13	-10	2%
CC(=O)Nc1ccc(N(C)C)cc1[N+](=O)[O-]	24	0%	-22	8	2.6µM*
COCCN1CN=C(Nc2nc(C)c3ccc(C)cc3n2)NC1	-4	3%	x	-14	2.1µM*
SMILES	Cycloheximide cs	Pf growth 96h	HCMV inh	Shiga inhibitor	Pf growth 48h
O=C(CN(c1ccccc1)S(=O)(=O)c1ccccc1)Nc1ccccc1C(=O)NCc1ccco1	10	157%	-62*	22	0%
COc1cccc(/C=N/Nc2nn3cnnc3c3ccccc23)c1O	-1	0.33µM*	-29	0	u
COc1ccc(C(=O)CSc2n[nH]c(=O)n2Cc2ccco2)cc1	32*	64%	55	44*	u
Cc1ccc(NC(=O)CCC(=O)NN=Cc2ccc(C)o2)c(C)c1	x	x	4	x	x
COc1ccc(N2C3=[N+](CCCC3)CC2(C)O)cc1 (stereo not given)	-4	295%	-78*	1	u
CC1(C)NC(=O)N(CCC(=O)Nc2ccc(C(C)(C)C)cc2)C1=O	x	x	-9	x	x
N#C/C(=C\c1ccc(N2CCOCC2)o1)C(=O)NC1CCCCC1	23*	u	-6	46*	u
CC(C)CN(CCNC(=O)c1cc(-c2cccs2)nc2ccccc12)CC(C)C	x	x	-10	x	x
O=C(CN1CCC(NC(=O)Cc2ccccc2)CC1)Nc1ccccc1Br	-1	u	-64*	-5	-11%
CNC(=S)N/N=C(\C)c1ccc(C(C)(C)C)cc1	24*	u	-36	30*	-9%
O=S(=O)(c1ccccc1)c1nc(-c2ccco2)oc1SCc1ccc(F)cc1	x	x	-4	x	x
COc1cccc(NC(=O)C(Cc2ccccc2)NS(=O)(=O)c2ccc3c(c2)oc(=O)n3C)c1 (stereo not given)	x	x	15	x	x
COCCNC(=O)c1nn2cccnc2c1Cl	-6	0%	83	-10	x
Cc1ccc(CNC(=O)Cn2c(=O)n(Cc3ccccc3)c(=O)c3c2c2cc(C)ccc2n3C)cc1	x	x	34	x	x
CCCCN(C(=O)C(C)Oc1ccc(Cl)cc1)c1c(N)n(CCCC)c(=O)[nH]c1=O (stereo not given)	x	2%	-30	x	13%
CCc1ccc(NC(=O)C2CCN(S(=O)(=O)c3cnc[nH]3)CC2)cc1	0	13µM*	+	-8	u
O=C(OCc1csc(-c2ccccc2)n1)c1ccc(O)cc1	37*	199%	43	116*	108%
CCC(O)c1cnc(OCc2ccccc2)nc1OCc1ccccc1 (stereo not given)	x	x	-31	x	x
CCO[C@@H]1OC(C(=O)N2CCN(Cc3ccc4c(c3)OCO4)CC2)=C[C@H](C2CC2)[C@H]1CCCO	1	3.3µM*	-28	5	u
COc1ccc(-c2nc3nc(N)nn3cc2C)cc1F	1	u	-1	-2	40%
CNc1cc2c(Nc3cccc(Br)c3)ncnc2cn1	-3	x	x	-4	x
O=C(N/N=C/C1CC=CCC1)c1ccccc1O (stereo not given)	29*	1%	-25	39*	-12%
Oc1c(C=Nc2ccccc2Cl)[nH]c2ccccc12	47*	u	38	77*	u
CCOC(=O)c1ccc(NC(=S)NN)cc1	-3	u	-35	8	u
COC(=O)c1ccc2c(c1)N(CC(=O)Nc1ccc(C)cc1Cl)C(=O)c1ccccc1S2	x	x	18	x	x
Cc1ccc(C(=O)CCC(=O)Nc2ccccc2C)c(C)c1	29*	131%	7	12	62%
Cc1cc2cc(CNC(=O)c3ccc(S(=O)(=O)N4CCOCC4)cc3)ccc2n1C	5	u	-8	11	13µM*
CCC(Sc1nc2c(c(=O)n1CC)SC(C)C2)C(=O)OC (stereo not given)	1	0.37µM*	16	-11	u

Compound activity (PubChem BioAssay)
